The source of these data is PubChem BioAssay (NCATS).

“And” between values parts separate entries of the source, which are not always exact repeats. Identical values can stand only once. Results filed as inconclusive are left out. Unmarked numbers belong to inactive results. The source made the active and inactive calls. Calls come from the whole dose curve; as a rule, active = well fitted inhibition curve with a large enough effect; inconclusive = small, poorly fitted or top-dose-only effect; inactive = no such curve, though single readings can be large or run the other way. Positions of bridges follow the written chain, without caps; N, C: chain ends. Non-standard residues stand in square brackets, D forms with d. Residues, ends and D or L forms follow the SMILES beside them. ξ: configuration not given here. *: point of attachment. Octanoyl(6-Me) = CCC(C)CCCCC(=O)*; ξThr(3R) = C[C@@H](O)C(N)C(=O)O; dDab = NCC[C@@H](N)C(=O)O; Dab = NCC[C@H](N)C(=O)O; Nva = CCC[C@H](N)C(=O)O; Cbz = O=C(OCc1ccccc1)*
% is set by controls: 0 for no effect and ±100 for the full control effect; potency is the fitted concentration of half-maximal effect.

This test is described as follows: Primary qHTS for inhibitors of nuclear receptor binding SET domain protein 2 (NSD2) in an RCH-ACV wild type WT cells (2C) (AID 1645877). Note: nearly all actives have a fitted effect of over 70% in size. Conditions: RCH-ACV (leukaemia line) NSD2 WT (2C) viability, CellTiter-Glo, 72 h; series mostly up to 44.9 µM; activity change, negative = cell killing: at the top concentration.
In the case of `CCNC(=O)Nc1ccc(-c2nc3c(c(N4CCOC[C@H]4C)n2)CCN(C2COC2)C3)cc1`, the Potency is 1.3 µM (active).
The same measure, in the same setting: the same measure for `CC(N[C@H]1CCCC[C@H]1NC(=O)c1ccc(Cl)cc1)c1cccc2ccccc12` (some centres not stated): 6.61 µM (active); for `Cc1cc(Nc2ncc3c(n2)N(C)C(=O)N(c2cc(NC(=O)c4cccc(C(F)(F)F)c4)ccc2C)C3)n(C)n1`: 0.132 µM (active).
As for `C[C@@H]1CC[C@@]2(OC1)OC1CC3C4CC=C5CC(O)CCC5(C)C4CCC3(C)C1[C@@H]2C` (some centres not stated), the “activity change, negative = cell killing” value is 3.2%.
With `C[C@](Cc1c[nH]c2ccccc12)(NC(=O)OC1C2CC3CC(C2)CC1C3)C(=O)NC[C@H](NC(=O)CCC(=O)O)c1ccccc1` (some centres not stated), the “activity change, negative = cell killing” value was -0.303%.
`COc1cc([C@@H]2c3cc4c(cc3[C@H](O)[C@H]3COC(=O)[C@@H]23)OCO4)cc(OC)c1OC`: the Potency was 0.417 µM (active).
For the compound `CCN(CC)Cc1ccc2cc(COC(=O)Nc3ccc(C(=O)NO)cc3)ccc2c1`, the Potency was 230 nM (active) and 525 nM (active).
`CC(C)(C)c1nc2c3cc[nH]c(=O)c3c3cc(F)ccc3c2[nH]1`: the Potency was 0.468 µM (active).
As for `CCC[C@H]1C[C@H](C(=O)N[C@@H]([C@@H]2O[C@@H](SC)[C@@H](O)[C@@H](O)[C@@H]2O)[C@H](C)Cl)N(C)C1`, the “activity change, negative = cell killing” value was -7.85%.
Consider `O=C(CCCCCCC(=O)Nc1cccnc1)NO`, for which the Potency is 3.32 µM (active).
With `c1ccc(CNc2nc(NCc3ccccc3)c3ccccc3n2)cc1`, the Potency was 5.9 µM (active).
Same read-out and setting: the same measure for `COc1cc(O)c2c(c1)C1OC1C[C@H](O)[C@H](O)C(=O)C=CC[C@H](C)OC2=O` (some centres not stated): 3.32 µM (active); for `CC(Cc1ccc(O)c(O)c1)(NN)C(=O)O` (configuration not stated): 29.5 µM (active).
For `C[C@@H]1C(=O)O[C@H]2CC34[C@H]5C[C@@H](C(C)(C)C)C36[C@H](OC(=O)[C@@H]6O)O[C@@]4(C(=O)O5)[C@]21O` (some centres not stated), the “activity change, negative = cell killing” value is -19.7%.
For `Nc1ccc(C(=O)Nc2cccc(-c3nc(N4CCOCC4)c4oc5ncccc5c4n3)c2)cn1`, the Potency is 1.29 µM (active) and 1.05 µM (active).
The same measure, in the same setting: the same measure for `c1cc(N[C@@H]2CCNC2)nc(-c2cnc3ccc(-c4cn[nH]c4)cn23)c1`: 0.934 µM (active); for `Cc1ccc2nc(NCCN)c3ncc(C)n3c2c1`: 9.2 µM (active) and 3.72 µM (active).
With `COc1cc(C(=O)NC2CCN(C)CC2)ccc1Nc1ncc2c(n1)N(C1CCCC1)CCC(=O)N2C(C)C`, the Potency is 10.5 µM (active).
For `CCC(C)CCCCC(=O)N[C@@H](CCN)C(=O)NC(C(=O)N[C@H](CCN)C(=O)N[C@@H]1CCNC(=O)C([C@@H](C)O)NC(=O)[C@@H](CCN)NC(=O)[C@@H](CCN)NC(=O)[C@@H](CC(C)C)NC(=O)[C@H](Cc2ccccc2)NC(=O)[C@H](CCN)NC1=O)[C@@H](C)O` (stereo partly drawn) ({Octanoyl(6-Me)}-[Dab][ξThr(3R)][dDab][dDab][Dab]F[dL][dDab][dDab][ξThr(3R)]; lactam 4-C), the “activity change, negative = cell killing” value is 1.37%.
Turning to `Oc1ccc(-c2ccc(-c3cc(Nc4cccc(CNC5CC5)c4)n[nH]3)cc2)c(O)c1`, the Potency is 1.86 µM (active).
`CC(C)C[C@H](NC(=O)[C@@H](NC(=O)c1cccc(-c2ccccc2)n1)[C@@H](C)O)B(O)O`: the Potency was 18.3 nM (active) and 22.9 nM (active).
For `CN1C(C(=O)Nc2ccccn2)=C(O)c2sc(Cl)cc2S1(=O)=O`, the “activity change, negative = cell killing” value was -3.39%.
Consider `Nc1nc(=O)n([C@H]2C[C@H](O)[C@@H](CO)O2)cc1F`, for which the Potency was 0.0148 µM (active).
Take `O=C(O)CCCCC(CCSCc1ccccc1)SCc1ccccc1` (configuration not stated): the “activity change, negative = cell killing” value was -14.1%.
On to `CC[C@@]1([C@@H]2O[C@@H]([C@H]3O[C@@](O)(CO)[C@H](C)C[C@H]3C)C[C@H]2C)CC[C@H]([C@]2(C)CC[C@]3(C[C@H](O)[C@@H](C)[C@@H]([C@@H](C)[C@@H](OC)[C@H](C)C(=O)O)O3)O2)O1`, for which the Potency is 0.102 µM (active).
In the case of `C[C@H](NC(=O)Cc1cc(F)cc(F)c1)C(=O)N[C@H](C(=O)OC(C)(C)C)c1ccccc1`, the compound was classed as inactive.
As for `O=C(CN1C(=O)C2(CCCC2)NC[C@H]1c1cc(F)cc(F)c1)Nc1ccc2c(c1)C[C@@]1(C2)C(=O)Nc2ncccc21`, the “activity change, negative = cell killing” value is -6.81%.
`CCC[C@@H](C=O)NC(=O)[C@H](CC(C)C)NC(=O)[C@H](CC(C)C)NC(=O)OCc1ccccc1` (Cbz-Leu-Leu-[Nva]-aldehyde): the Potency is 1.05 µM (active).
The same measure, in the same setting: the same measure for `Cn1c(Nc2ccc(C(F)(F)F)cc2)nc2cc(Oc3ccnc(-c4ncc(C(F)(F)F)[nH]4)c3)ccc21`: 8.2 µM (active) and 4.17 µM (active).
As to `N=c1ccn2c(n1)O[C@H]1[C@@H](O)[C@@H](CO)O[C@H]12`, the Potency is 0.0235 µM (active).
On to `CC(C)NC[C@@H](C(=O)N1CCN(c2ncnc3c2[C@H](C)C[C@H]3O)CC1)c1ccc(Cl)cc1`, for which the Potency was 2.63 µM (active).
For `O=C(c1ccc(F)cc1)N1CCC[C@H](c2nc(-c3ccc(F)cc3)no2)C1`, the “activity change, negative = cell killing” value was -1.94%.
Regarding `O=C(Nc1cccc(Nc2ncc(Br)c(NCCc3cnc[nH]3)n2)c1)N1CCCC1`, the Potency is 0.59 µM (active).
Regarding `COc1cc(C)c(Sc2cnc(NC(=O)c3ccc(CNC(C)C(C)(C)C)cc3)s2)cc1C(=O)N1CCN(C(C)=O)CC1` (configuration not stated), the Potency was 4.68 µM (active).
For the compound `CC(=O)OC[C@@H]1O[C@@H](n2ccc(=O)[nH]c2=O)[C@H](OC(C)=O)[C@H]1OC(C)=O`, the “activity change, negative = cell killing” value is 3.26%.
As to `C[N+](C)([O-])CCNc1ccc(NCC[N+](C)(C)[O-])c2c1C(=O)c1c(O)ccc(O)c1C2=O`, the Potency was 0.0372 µM (active).
As for `C[C@@H](Cc1cc2c(c(C(N)=O)c1)N(CCCO)CC2)NCCOc1ccccc1OCC(F)(F)F`, the “activity change, negative = cell killing” value was -28.4%.
